Source: PubChem BioAssay (NCI)
This is part of a sample that, as a whole, favours compounds with a hit. Of some 83,000 tested, about 20% had one in any assay.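 Cell lines were cultured in 96-well plates, exposed to a single compound concentration, and assessed for percent growth 48 hours later.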 Unmarked numbers belong to inactive results. Activity calls are given as the source filed them. The calls were made as follows: active = growth percent below 10; inactive = the rest.

What was measured:
Test in all cases: NCI-60 one-dose screen, 48 h (100 = growth as untreated, 0 = no growth, -100 = all killed)
Conditions in all cases: 10 µM unless noted
[1] = test system: NCI-H23 lung
[2] = test system: NCI-H226 lung
[3] = test system: NCI-H322M lung
[4] = test system: HOP-62 NSCLC
[5] = test system: NCI-H460 lung
[6] = test system: NCI-H522 lung
[7] = test system: A549/ATCC NSCLC
[8] = test system: 786-0 renal
[9] = test system: DU-145 prostate
[10] = test system: MALME-3M melanoma
[11] = test system: MDA-MB-231 breast
[12] = test system: RXF 393 renal
[13] = test system: SF-268 CNS
[14] = test system: SF-295 CNS
[15] = test system: SF-539 CNS
[16] = test system: UACC-257 melanoma
[17] = test system: M14 melanoma
[18] = test system: K-562 leukemia
[19] = test system: COLO 205 colon

SMILES | growth [1] [%] | growth [2] [%] | growth [3] [%] | growth [4] [%] | growth [5] | growth [6] | growth [7] [%] | growth [8] [%] | growth [9] [%] | growth [10] [%] | growth [11] [%] | growth [12] | growth [13] [%] | growth [14] | growth [15] | growth [16] [%] | growth [17] [%] | growth [18] [%] | growth [19] [%]
Cc1ccsc1C(=O)CC(=O)C(F)(F)C(F)(F)C(F)(F)F | 104 | 93.1 | 104 | 99.4 | 114% | 112% | 99.4 | 106 | 112 | 105 | 96.6 | 108% | 107 | 97.1% | 102% | 108 | 117 | – | –
COc1cc(Cl)cc(-c2nn(C(=O)NCCN3CCOCC3)cc2-c2ccncc2)c1 | 84.9 | 99.7 | 104 | 56.7 | 56.1% | 18.3% | 60.7 | 61.8 | 86.1 | 70.2 | 82.1 | 76.3% | 80.9 | 52.7% | 68.4% | 81.7 | 62 | 28.1 | –
CCOC(=O)c1cc(C(=O)OCC)c(C)nc1C | 102 | 105 | 106 | 102 | 111% | 103% | 101 | 106 | 109 | 104 | 107 | 117% | 108 | 107% | 103% | 107 | 111 | 91.4 | –
CCC(=O)OCc1ccc(OC)cc1 | 99 | 101 | 110 | 109 | 111% | 106% | 107 | 101 | 123 | 124 | 101 | 118% | 115 | 101% | 93.5% | 96.6 | 100 | 94.4 | –
COc1ccc2c(c1)sc1nc(-c3ccccc3)c(-c3cccc4ccccc34)n12 | 39.3 | 68.2 | 57.9 | 64.4 | 8.82% (active) | -11% (active) | 24.2 | 51.7 | 18.9 | 51.5 | 39.7 | 7.5% (active) | 50.8 | -38.7% (active) | 0.248% (active) | 68.4 | 21 | 15 | –
CCN(CC)c1ccc(/C=N/N=C(N)N)cc1 | 65.7 | 84.5 | 87.7 | 54.8 | 23.3% | 27.1% | 44.6 | 72.4 | 55.5 | 58.9 | 66 | 68% | 45.7 | 27.8% | 51.8% | 47.9 | 42.4 | 26.3 | –
Cc1ccc(C(=O)CC(=O)C(F)(F)C(F)(F)C(F)(F)F)s1 | 105 | 103 | 105 | 96.9 | 111% | 121% | 104 | 97.2 | 104 | 98.7 | 92.1 | 111% | 101 | 103% | 98.7% | 105 | 103 | – | 119
CN1C(=O)C(C(=O)/C=C/c2ccccc2C(=O)O)C(=O)N(C)C1=O | 95.1 | 99.5 | 99.1 | 91.3 | 104% | 90.5% | 97.4 | 94.7 | 111 | 103 | 109 | 118% | 100 | 98.4% | 104% | 93.3 | – | 90.1 | –
CC1=CCC2C1CC=C(C)C(CC[C@H]1[C@@](C)(O)CCC3OC(C)(C)[C@H](OC(=O)c4ccccc4)CC[C@@]31C)C2(C)C (stereo partly drawn) | 65.2 | 72.9 | 96.3 | 86 | 97.1% | 67.8% | 78.7 | 70.9 | 106 | 111 | 88 | 69.8% | 93.6 | 84.7% | 99.1% | 81.3 | 90.1 | – | 112
CN(C)c1nc(-c2ccco2)n2nc(-c3ccc(Cl)cc3)cc2n1 | 77.5 | 52 | 69.8 | 38 | 27.7% | 71.5% | 49.6 | 43.4 | 77 | 98.6 | 54.3 | 51% | 66.6 | 56% | 63.4% | 98.7 | 87 | 67.4 | –
